This is a sample that favours compounds with a hit; in the whole collection about 2.9% have one here.
HePTP inh: inhibitors of human HePTP phosphatase; P35236; recombinant HePTP phosphatase activity, OD absorbance; inhibition, % at 20 µM; 110,000 tested, 0.64% active; AID 521; in the data active = inhibition above about 50%;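 note: plate controls were vehicle for no effect and reference inhibitor for full effect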
ERa coact pot: enhances coactivator binding to human estrogen receptor alpha | TR-FRET ERalpha-LBD/SRC-Cy5 coactivator binding, 2 h; 100 = basal binding, no effect | P03372 | AID 639 | 86,000 tested, 1.3% active | coactivator binding (% of control), % at 25.6 µM; in the data active = activity above about 200%;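 note: binding measured in presence of low estradiol as agonist stimulus; 0% = peptide alone without receptor and 100% = receptor with peptide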
Smad3 inh: inhibitors of human Smad3 transcription factor binding; 88,000 tested, 0.29% active; inhibition, % at 25 µM; P84022; TR-FRET Smad3/Dy647-FoxH1 peptide binding, europium anti-His;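 active = compounds that reduce the energy-transfer binding signal between the protein and its labelled peptide by more than half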;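 note: 0% = Smad3 plus labelled peptide maximal FRET and 100% = peptide-only background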
Target sequence (P84022 whole entry, looked up): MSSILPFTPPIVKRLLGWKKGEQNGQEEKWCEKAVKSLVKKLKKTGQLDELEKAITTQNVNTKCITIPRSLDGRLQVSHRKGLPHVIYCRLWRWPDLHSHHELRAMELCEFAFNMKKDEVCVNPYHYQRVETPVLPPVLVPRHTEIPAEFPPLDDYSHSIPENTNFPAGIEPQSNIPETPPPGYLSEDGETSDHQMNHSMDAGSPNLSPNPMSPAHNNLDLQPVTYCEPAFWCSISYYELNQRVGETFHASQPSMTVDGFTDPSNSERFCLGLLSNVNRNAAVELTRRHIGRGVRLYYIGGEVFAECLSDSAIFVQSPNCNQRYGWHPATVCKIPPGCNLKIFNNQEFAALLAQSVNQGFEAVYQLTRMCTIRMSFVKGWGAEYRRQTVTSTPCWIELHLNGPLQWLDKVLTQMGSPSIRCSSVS
ERa SRC1 inh: blocks coactivator binding to human estrogen receptor alpha. P03372. TR-FRET ER-alpha LBD / SRC-1 peptide, estradiol-bound. inhibition, % at 25.6 µM. 86,000 tested, 1.7% active; in the data active = inhibition above about 50%;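 note: 0% = receptor plus peptide control and 100% = peptide only without receptor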
ERb SRC1 inh: ER-beta (human) coactivator binding inhibition. TR-FRET ER-beta LBD / SRC1-Cy5 peptide binding; receptor agonist-loaded with 1 µM estradiol. inhibition, % at 25.6 µM. 86,000 tested, 1.3% active. AID 633;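 active = compounds whose percent inhibition of the receptor-coactivator binding signal exceeds about 50% in the single-dose screen, limit read from the data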;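 note: 0% = receptor plus peptide wells without compound and 100% = peptide-only wells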
Candida biofilm: kills Candida albicans biofilms; AID 834; inhibition, % at 6 µM; 85,000 tested, 0.14% active; C. albicans biofilm + clotrimazole, Alamar Blue;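 active = inhibition above 20%; inactive = inhibition below 20%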;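 note: preformed 24 hr biofilms exposed to compound for 48 hr; 0% = biofilm without compound and 100% = blank killed by clotrimazole plus chlorhexidine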
* hit, by the source's call; x = no result given; ! = not active in a repeat; [ ] = dose if it differs, or a comment.

SMILES	HePTP inh	ERa coact pot	Smad3 inh	ERa SRC1 inh	ERb SRC1 inh	Candida biofilm
CCOC(=O)N1CCC(NC(=O)c2ccc3nc4ccccc4c(=O)n3c2)CC1	x	111.5	1.2	-3.2	1.7	3.1
O=C(O)c1cccc2cccc(-c3cccc4cccc(C(=O)O)c34)c12	x	x	66.6*	x	x	x
CCOC(=O)c1c(C)oc2c1c(C(c1cccnc1)N1CCN(C)CC1)c(O)c1ccccc12 (stereo not drawn)	11.9	50.7	7.6	77.4*[fluorescence artefact?]	64.5*[fluorescence artefact?]	7.0
Nc1nc(-c2ccco2)c(-c2ccco2)s1	6.0	62.8	6.6	34.7	53.9*	6.1
COc1ccc(/C=N/n2cc(-c3ccc(OC)cc3)nc2N)cc1	9.0	36.6	2.1	77.1*[fluorescence artefact?]	23.0	0.1
Fc1cccc(Nc2nc3ccccc3n3nnnc23)c1	x	107.0	-0.5	-6.9	-3.7	7.8
OC[C@@H]1CCC[C@H](n2cnc3c(=S)nc[nH]c32)O1	x	x	54.8*	x	x	x
CC(C)(C)NC(=O)NC(=O)CSc1nnc(COc2ccccc2Cl)o1	x	91.4	-2.7	-1.7	-15.4	-0.4
c1ccc(-c2nc3c4ccccc4nc(N4CCN(c5ccccn5)CC4)n3n2)cc1	2.6	214.6*[fluorescence artefact?]	-0.3	15.5	-1.1	10.8
COC(=O)c1ccc(Cl)c(NC(=O)NC2CCCCC2)c1	5.4	244.2*[fluorescence artefact?]	4.6	43.7	26.6	10.7
COC(=O)/C(=C\Nc1ccc(Cl)c2ccccc12)c1ncc(C(F)(F)F)cc1Cl	x	106.9	5.3	55.0*	14.4	-2.2
CC(C)Cn1c(N)c(C(=O)NCC2CCCO2)c2nc3ccccc3nc21 (stereo not drawn)	14.4	56.1	7.0	4.5	-3.7	x
COc1ccc(-n2cnc3c(sc4nccc(N(C)C)c43)c2=O)cc1	105.1*!	106.8	-11.0	-11.4	-19.1	8.6
Cc1ccc(NC(=O)COc2ccc(Cl)c(C)c2)c([N+](=O)[O-])c1	5.6	x	x	x	x	x
CC(NC(=O)C1CC1)C(c1cccs1)N1CCN(c2ccccc2)CC1 (stereo not drawn)	-9.1	141.2	-1.9	-7.0	55.8*[fluorescence artefact?]	-1.4
CCc1ccc2nc(NC(=O)c3ccc4c(=O)[nH]c(CN5CCOCC5)nc4c3)sc2c1	7.1	170.1	14.8	69.0*	48.2	2.5
Nc1c(C(=O)NCCN2CCOCC2)c2nc3ccccc3nc2n1-c1ccc2c(c1)OCO2	14.4	72.7	-3.2	62.8*[fluorescence artefact?]	39.5	-1.6
COc1ccc(Cn2c(-c3ccco3)nc3oc4cc(OC)ccc4c(=O)c3c2=O)cc1	2.5	570.8*[fluorescence artefact?]	-83.9	49.5	53.8*[fluorescence artefact?]	4.6
CCCCCCN1CC(O)=C(c2nc3ccccc3[nH]2)C1=N	4.2	244.1*[fluorescence artefact?]	1.9	60.7*[fluorescence artefact?]	45.7	4.8
COc1ccc(Nc2nc(N3CCCC3)c3ccccc3n2)cc1	10.4	34.1	-8.1	68.5*[fluorescence artefact?]	5.8	5.9
O=C1c2ccccc2C(=O)c2c1cc(NC1CCCCC1)c1nsnc21	-1.9	x	x	x	x	x
CC(C)(C)C1(C)OC(O)(C(Cl)Cl)CC1=O (stereo not drawn)	1.0	x	x	x	x	x
OC(c1ccc(Br)cc1)C12CN3CN(CN(C3)C1)C2 (stereo not drawn)	104.2*	x	x	x	x	x
O=C(COc1ccc2ccc(=O)oc2c1)c1ccc(-c2ccccc2)cc1	0.0	x	x	x	x	x
COc1ccc(-c2nc3oc4cc(OC)ccc4c(=O)c3c(=O)n2Cc2ccco2)cc1	6.1	86.3	15.9	42.3	23.1	9.2
SMILES	HePTP inh	ERa coact pot	Smad3 inh	ERa SRC1 inh	ERb SRC1 inh	Candida biofilm
CCn1c(CCCNC(=O)c2ccc(F)cc2)nc2ccccc21	x	269.7*	-1.1	-5.3	6.9	2.7
CC1C(=NO)C(C)C(c2ccc(Cl)cc2)NC1c1ccc(Cl)cc1 (stereo not drawn)	0.6	x	x	x	x	x
N#Cc1cnc(Nc2ccc(Cl)cc2)c(C#N)c1Nc1ccccc1	11.8	x	x	x	x	x
CCOC(=O)c1ccc(N2NC(=O)/C(=C/c3cc(Br)ccc3O)C2=O)cc1	75.4*	x	x	x	x	x
COC(=O)c1cc(COc2ccc3c4c(c(=O)oc3c2)CCCC4)c(C)o1	3.9	121.8	0.3	-3.9	3.2	11.1
Cc1ccc(Cn2c(=N)c(C(=O)NCc3ccco3)cc3c(=O)n4ccccc4nc32)cc1	8.7	15.0	19.4	83.1*[fluorescence artefact?]	56.4*[fluorescence artefact?]	1.6
Cc1noc(C)c1CSCC(=O)OCC(=O)Nc1sccc1C#N	0.5	54.3	11.4	55.0*[fluorescence artefact?]	54.3*	4.3
CCN(CC)c1ccc2cc(-c3nnc(-c4ccccc4)o3)c(=O)oc2c1	x	193.5	-5.3	48.0	31.7	6.3
Cc1ccc(/C=C2/SC(=S)N(CCC(=O)O)C2=O)o1	-2.0	x	x	x	x	x
COc1ccc(/C=N/n2cc(-c3ccccc3)nc2N)cc1	4.4	80.1	-1.8	2.0	1.9	7.8
CCOC(=O)c1ccc(CC(=O)c2ccc(O)cc2O)o1	x	14.6	4.1	-1.1	5.9	10.5
CS(=O)(=O)N(Cc1ccc(C(=O)NCCSCc2ccccc2Cl)cc1)c1ccccc1	-1.2	x	x	x	x	x
O=C(CC(c1ccccc1)c1ccccc1)c1ccc2c(c1)OCCO2	-10.7	x	x	x	x	x
COc1ccccc1N(CC(=O)NC(C)(C)C)S(=O)(=O)c1ccccc1	105.9*	x	x	x	x	x
CCCOC(=O)c1ccc(NC(=S)Nc2ccccc2)cc1	5.0	x	x	x	x	x
COc1nnc(-c2ccc(C(=O)N3C[C@@H]4C[C@H](C3)c3cccc(=O)n3C4)cc2)c2ccccc12	9.3	340.1*	6.1	29.2	15.8	9.2
Cc1ccc(-c2nn(CC(=O)NCc3cc(-c4nn(C)c(=O)c5ccccc45)ccc3C)c(=O)c3ccccc23)cc1	x	66.5	-59.3	87.9*[fluorescence artefact?]	64.5*[fluorescence artefact?]	0.6
CCOC(=O)C1CCN(C(=O)C2CCN(c3nc4ccc(OC)cc4s3)CC2)CC1	7.0	105.5	-4.2	-5.5	91.0*[fluorescence artefact?]	6.8
CCOc1cc(/C=N/NC(=O)c2cccnc2)ccc1OC(=O)c1ccc([N+](=O)[O-])cc1	9.0	x	x	x	x	x
O=C(Oc1cccc(-c2cnc3ccccc3n2)c1)c1ccco1	x	311.0*	1.9	-1.1	-15.5	7.6
CCOc1c(C(N)=O)c(-c2ccccc2)c2c(=O)[nH]c3ccccc3n12	0.3	53.5	3.2	81.5*[fluorescence artefact?]	60.8*	3.1
Cc1cc(-c2ccco2)c(C#N)c2nc3ccccc3n12	3.2	86.0	4.7	80.7*[fluorescence artefact?]	48.0	3.7
C=CCn1cnc2c(c1=O)c1nc3ccccc3nc1n2/N=C/c1cccc(OC)c1	7.0	93.7	-9.0	68.4*[fluorescence artefact?]	33.2	-4.0
O=C1OC(c2ccc(Oc3ccccc3)cc2)=C/C1=C/c1ccco1	101.4*	x	x	x	x	x
Cc1cccc(C(=O)NC(NC(=O)c2cccc(C)c2)c2cccc([N+](=O)[O-])c2)c1	3.0	x	x	x	x	x
O=C(NCc1ccc2c(c1)OCO2)C(=O)Nc1ccccc1F	-5.4	x	x	x	x	x
CCCOc1ccc(/C=N/NS(=O)(=O)c2ccc3ccccc3c2)cc1OC	103.4*	x	x	x	x	x
C=CCn1c(SCC(=O)N2CCCCC2)nc2sc3c(c2c1=O)CCC3	-19.5	x	x	x	x	x
COc1ccc(Cl)cc1N(CC(=O)Nc1cccc2cccnc12)S(=O)(=O)c1ccc(C)cc1	-17.1	x	x	x	x	x

Screening results as filed in PubChem.
